EBV LMP1 NFkB: Epstein-Barr LMP1 NF-kappaB reporter inhibition. LMP1-induced NF-kappaB luciferase reporter cells, luminescence. inhibition, % at 12.5 µM. 350,000 tested, 0.69% active; in the data active = inhibition above about 41%; inconclusive = no clear call, values can overlap the other calls;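 note: 0% = neutral control wells and 100% = reference inhibitor control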
MITF act: activators of MITF-driven TRPM1 promoter activity in SK-MEL-5 cells. 300,000 tested, 0.75% active. SK-MEL-5 TRPM1-promoter luciferase, 24 h; % of positive control, neutral wells = 0. activation, % at 12.5 µM;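 active = mean activation of at least 80% with every replicate also reaching 80%; inconclusive = mean reaches 80% but some replicate falls short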;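 note: 0% = neutral control wells and 100% = parthenolide positive control wells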
TROY NFkB inh: blocks TROY-dependent signaling in reporter cells. Q293 LMP1-TROYcd NF-kB luciferase reporter, 4 h. inhibition, % at 10 µM. 360,000 tested, 0.98% active;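 active = compounds whose plate-normalised and pattern-corrected inhibition of the luciferase reporter signal at the single screening dose is 50% or more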
TRPM1 prom inh: MITF TRPM1 promoter inhibition in SK-MEL-5 cells | SK-MEL-5 TRPM1 promoter luciferase, 24 h | inhibition, % at 12.5 µM | 330,000 tested, 0.83% active | AID 488899;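 active = mean inhibition across replicates of 60% or more, whatever share of single replicates reaches that level; inconclusive = some that reach 60%, reason not given; inactive = mean inhibition across replicates below 60%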
LGR2 antag: inhibitors of bursicon-induced Drosophila LGR2 receptor cAMP signaling | HEK293 LGR2, CRE-luciferase, bursicon-stimulated, 4 h | 380,000 tested, 0.35% active | inhibition, % at 9.99 µM;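 active = drop in luminescence signal, shown as inhibition above about 50% in the replicate tests, limit read from the data, passing the limit was not always enough; inconclusive = probably only some replicates passing the limit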;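 note: agonist challenge used bursicon conditioned medium at about half maximal strength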
TWEAK-Fn14 inh: TWEAK-Fn14 signaling inhibition; TWEAK-stimulated Fn14 reporter cells, luciferase luminescence, 8 h; inhibition, % at 10 µM; 360,000 tested, 2% active; in the data active = inhibition above about 50%
An asterisk follows results filed as active; u = inconclusive; x = no result shown; ! = a repeat was not active. In the library only some 3% were active in any assay of this set; here they are far more common.

SMILES | EBV LMP1 NFkB | MITF act | TROY NFkB inh | TRPM1 prom inh | LGR2 antag | TWEAK-Fn14 inh
O=C(Nc1ccc(N2CCOCC2)c(F)c1)c1cccs1 | 3 | 110* | -32 | -100 | -85 | 9
CC(=O)C1CCC2C3CC=C4CC(SC(=N)N)CCC4(C)C3CCC12C (stereo not given) | 10 | -89 | 26 | 90* | 90* | 7
C[C@@H]1CN([C@H](C)CO)C(=O)CCCn2cc(nn2)CO[C@@H]1CN(C)S(=O)(=O)c1cccs1 | x | x | x | x | -6 | x
CCN1C(=S)SC(=O)C1=C1C=C(C)N(Cc2ccco2)C(C)=C1 | -64 | 57 | 0 | -56 | -56 | 23
Cc1cccc(C(=O)OCC(=O)c2ccc3c(c2)OCO3)c1O | -59 | 119* | -22 | -120 | -64 | -24
CCOC(=O)c1ccc(NC(=O)N2CCN(C3CCCCC3)CC2)cc1 | -7 | 7 | 13 | -7 | x | -3
COc1ccc(/C=C2\Cc3ccccc3C2=O)cc1OC | 2 | 4 | -66 | -5 | -21 | -5
CN(C)CCCN(C(=O)CCOc1ccccc1)c1nc2ccc(F)cc2s1 | 24 | -8 | 33 | 9 | 11 | 61*
O=C(Nc1ccccc1)c1ccc(-c2ccccc2)s1 | -12 | 85* | -27 | -86 | -52 | -8
O=C(N[C@H]1CC[C@@H](CCn2cc(C3(O)CCCC3)nn2)O[C@H]1CO)C1CCC1 | x | x | x | x | -8 | x
COc1ccc(-c2nn(-c3ccccc3)cc2/C=N/n2cnnc2)cc1OC | 6 | 15 | -38 | -15 | x | -4
Cc1cc(C)c(C)c(S(=O)(=O)N2CCN(Cc3nc4ccccc4[nH]3)CC2)c1C | 0 | -9 | 9 | 17 | x | 7
COc1ccc(NC(=S)Nc2cc(C)[nH]n2)cc1Cl | -10 | 59 | -40 | -56 | -32 | -7
CCS(=O)(=O)N1CCC2(CC1)CN(S(=O)(=O)c1cccc(OC)c1)[C@H](CO)c1[nH]c3cc(OC)ccc3c12 | x | x | x | x | 17 | x
COc1ccccc1-n1cc2c([N+](=O)[O-])cc([N+](=O)[O-])cc2n1 | 2 | -5 | -32 | 5 | 9 | 51*
CCOC(=O)C1CCCN(c2ncnc3c2cnn3-c2cccc(C)c2)C1 (stereo not given) | 15 | -20 | 20 | 22 | x | 40
COCC#Cc1ccc2c(c1)O[C@H](CN(C)S(C)(=O)=O)[C@H](C)CN([C@@H](C)CO)S2(=O)=O | x | x | x | x | 2 | x
C[C@H]1CN([C@@H](C)CO)C(=O)c2cc(NC(=O)CCC(F)(F)F)ccc2O[C@@H]1CN(C)C(=O)Nc1cccc2ccccc12 | x | x | x | x | 8 | x
CNC(=O)C[C@@H]1CC[C@H]2[C@@H](COc3ccc(NC(=O)c4cccc(F)c4)cc3C(=O)N2C)O1 | x | x | x | x | -7 | x
C[C@H]1CN([C@@H](C)CO)C(=O)c2cc(-c3ccc(C#N)cc3)cnc2O[C@H]1CN(C)C(=O)CN(C)C | x | x | x | x | 0 | x
C=CCOc1ccccc1CNc1ccccc1C | -4 | -1 | 18 | 3 | 2 | 69*
COc1ccc(S(=O)(=O)Nc2ccc3c(c2)C(=O)N([C@H](C)CO)C[C@H](C)[C@H](CN(C)C(=O)NC2CCCCC2)OCCCC[C@H](C)O3)cc1 | x | x | x | x | 18 | x
CC(=O)Oc1ccc(Cn2c(C)c(C(=O)NCc3ccc4c(c3)OCCO4)sc2=O)cc1 | x | x | 67* | x | 10 | 6
CC1(C)CC(=O)C(C=NCC(N)=O)=C(O)C1 | -17 | 1 | 5 | 1 | -14 | 3
CN(CCOc1ccc(Cl)cc1)C(=O)c1cccc(S(=O)(=O)N2CCN(Cc3ccccc3)CC2)c1 | 18 | x | 39 | x | 8 | 57*
SMILES | EBV LMP1 NFkB | MITF act | TROY NFkB inh | TRPM1 prom inh | LGR2 antag | TWEAK-Fn14 inh
OC[C@H]1[C@@H](c2ccccc2)C2(CN(Cc3ccccc3)C2)N1Cc1ccncc1 | x | x | x | x | 9 | x
COCCNC(=O)NC12CC3(C)CC(C)(CC(C)(C3)C1)C2 | 57* | -10 | -14 | 10 | 4 | -2
NC(=O)NC(=O)COC(=O)/C=C/c1cccc(Br)c1 | 1 | -5 | 4 | 1 | x | -5
COc1ccc(/C=N/Nc2nc(-c3cccnc3)nc3ccccc23)cc1OC | 19 | 12 | 9 | -17 | 2 | 7
O=C(O)CCC(=O)Nc1cccc(-c2csc(-c3ccccc3)n2)c1 | 1 | -30 | 8 | 34 | -45 | 57*
CCOc1ccc(NS(=O)(=O)c2ccc(NS(C)(=O)=O)cc2)cc1 | 5 | 9 | 10 | -7 | x | -14
C/C(=N/NC(=O)c1ccc2nc[nH]c2c1)c1cccs1 | 52* | 52 | -14 | -49 | x | 8
CCCCC[C@H](O)/C=C/C1C(=O)C=C[C@H]1C/C=C\CCCC(=O)OC (stereo not given in full) | -1 | -64 | 12 | 64* | -14 | 59*
CN(C)C(=O)c1cccc(-c2ccc(C3[C@@H]4CN(Cc5nccs5)C[C@H]3N4)cc2)c1 (stereo not given in full) | x | x | x | x | -11 | x
COc1ccccc1N1CCN(C(=O)Cn2nc(C(F)(F)F)c3c2CCC3)CC1 | -8 | -1 | x | 3 | x | 53*
CCc1ccc(C(=O)/C=C/c2cnn(C)c2C)s1 | 1 | x | 67* | -36 | x | 60*
N/C(=N\OC(=O)c1ccc2ccccc2c1)c1ccccn1 | 56* | -32 | 86* | 36 | 97* | 96*
C[n+]1ccccc1/C=C1\Sc2ccccc2N1CCO | -7 | 1 | -12 | -2 | -20 | -6
CCCC(=O)Nc1ccc2c(c1)C(=O)N(C)C[C@@H](OC)[C@@H](C)CN(Cc1ccncc1)[C@@H](C)CO2 | x | x | x | x | -23 | x
CCOC(=O)C(=O)CC(=O)c1ccc2c(c1)OCCO2 | 28 | -2 | 72* | 4 | -15 | -4
CCOc1cc(C=C(C(=O)OC)C(=O)OC)ccc1OCc1ccc([N+](=O)[O-])cc1 | 10 | -56 | 52* | 58 | x | 83*
Cn1cnc(S(=O)(=O)N2C[C@@H](O)COC[C@H]3O[C@@H](CC(=O)NCc4cc(F)cc(F)c4)CC[C@@H]32)c1 | x | x | x | x | -5 | x
CCOC(=O)c1c(-c2ccccc2)oc2ccc(OCC(O)CNCCN(C)C)cc12 (stereo not given) | 5 | -64 | -71 | 66* | 2 | -81
CCN1CCN(Cc2ccc(NC(=O)c3ccc(C)c(NC(=O)c4c[nH]c5cc(C(F)(F)F)ccc5c4=O)c3)cc2C(F)(F)F)CC1 | 63*! | -102 | -3 | 103* | u | -49
O=C(Cc1ccccc1)NNc1ccc2ccccc2c1 | -19 | -9 | 51* | 8 | 6 | 32
O=C(NC1CC1)c1c(O)c2ccccc2[nH]c1=O | -5 | 20 | -34 | -34 | -1 | -1
Cc1ccccc1S(=O)(=O)N1[C@@H]2CNC[C@H]1C2c1ccc(/C=C/c2ccccc2)cc1 (stereo not given in full) | x | x | x | x | -13 | x
Cc1sc2ncnc(N3CCN(S(=O)(=O)c4ccccc4)CC3)c2c1C | 6 | -2 | 5 | 2 | x | 74*
